# Experimental data reported in paper PMC7862700, “An all-to-all approach to the identification of sequence-specific readers for epigenetic DNA modifications on cytosine”.
# Key:
# Assay in all cases: DAPPL (digital affinity profiling via proximity ligation, sequencing); 10 mM Tris-HCl pH 7.5, 50 mM NaCl, 1 mM DTT, 4% glycerol, room temperature, 30 min; GST-TFs on glutathione beads, 16-mer random dsDNA library, 0.1% formaldehyde crosslink after washing; high values mean tight binding
# [1] = target: T1, FLI1 (Homo sapiens, UniProt Q01543 1-452); conditions: protein: recombinant; tags: N-terminal GST; dsDNA, one strand shown
# T1 sequence: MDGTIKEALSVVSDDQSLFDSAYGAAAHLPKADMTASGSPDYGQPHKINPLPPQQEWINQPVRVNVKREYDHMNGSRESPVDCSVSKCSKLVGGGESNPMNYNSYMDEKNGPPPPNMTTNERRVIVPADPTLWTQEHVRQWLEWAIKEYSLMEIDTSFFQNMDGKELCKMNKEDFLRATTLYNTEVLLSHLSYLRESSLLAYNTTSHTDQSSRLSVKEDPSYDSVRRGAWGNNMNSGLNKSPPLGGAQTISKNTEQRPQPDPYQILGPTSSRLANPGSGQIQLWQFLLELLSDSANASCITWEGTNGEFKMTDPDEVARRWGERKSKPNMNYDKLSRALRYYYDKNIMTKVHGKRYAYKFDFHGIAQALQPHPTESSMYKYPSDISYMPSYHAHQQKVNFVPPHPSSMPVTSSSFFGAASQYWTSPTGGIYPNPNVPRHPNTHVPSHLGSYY
# Outline: (§1)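 GST fusions of human transcription factors were expressed in yeast and captured with glutathione beads. Once given DNA barcodes and pooled alongside a tag-only sample, they were incubated for 30 min at room temperature with 200 nmole of a random double-stranded 16-mer DNA library in Tris/NaCl/DTT/glycerol buffer, then washed, crosslinked (0.1% formaldehyde), proximity-ligated, PCR-amplified and sequenced on an Illumina NextSeq500. The binding signal of each hexamer is its read frequency for a factor divided by its frequency for the tag-only sample.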
# [2] = target: T2, ELK1 (Homo sapiens, UniProt P19419 1-428); conditions: protein: recombinant; tags: N-terminal GST; dsDNA, one strand shown
# T2 sequence: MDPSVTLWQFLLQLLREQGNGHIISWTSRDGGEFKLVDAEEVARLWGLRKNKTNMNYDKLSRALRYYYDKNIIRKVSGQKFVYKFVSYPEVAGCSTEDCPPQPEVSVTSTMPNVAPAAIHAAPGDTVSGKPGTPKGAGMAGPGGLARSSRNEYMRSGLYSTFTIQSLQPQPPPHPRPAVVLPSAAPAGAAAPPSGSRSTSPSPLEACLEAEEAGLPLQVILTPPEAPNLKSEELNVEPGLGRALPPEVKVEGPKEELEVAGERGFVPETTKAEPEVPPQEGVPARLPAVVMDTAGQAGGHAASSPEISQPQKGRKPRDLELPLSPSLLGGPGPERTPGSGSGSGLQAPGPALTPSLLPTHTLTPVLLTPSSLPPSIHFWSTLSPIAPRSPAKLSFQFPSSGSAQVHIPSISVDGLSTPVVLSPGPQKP
# Outline: as §1
# [3] = target: T3, GABPA (Homo sapiens, UniProt Q06546 1-454); conditions: protein: recombinant; tags: N-terminal GST; dsDNA, one strand shown
# T3 sequence: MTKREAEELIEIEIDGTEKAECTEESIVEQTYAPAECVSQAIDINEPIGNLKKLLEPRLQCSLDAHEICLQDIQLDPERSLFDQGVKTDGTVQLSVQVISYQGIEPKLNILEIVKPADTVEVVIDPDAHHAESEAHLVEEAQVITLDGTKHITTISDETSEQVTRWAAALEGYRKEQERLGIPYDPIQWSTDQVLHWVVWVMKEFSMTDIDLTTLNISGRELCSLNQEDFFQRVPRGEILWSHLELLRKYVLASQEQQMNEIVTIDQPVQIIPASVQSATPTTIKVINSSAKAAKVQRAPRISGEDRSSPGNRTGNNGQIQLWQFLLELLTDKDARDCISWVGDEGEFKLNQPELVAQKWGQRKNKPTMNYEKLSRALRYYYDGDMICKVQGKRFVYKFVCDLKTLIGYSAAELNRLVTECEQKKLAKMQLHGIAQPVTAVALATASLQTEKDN
# Outline: as §1
# [4] = target: T4, ERG (Homo sapiens, UniProt P11308 1-479); conditions: protein: recombinant; tags: N-terminal GST; dsDNA, one strand shown
# T4 sequence: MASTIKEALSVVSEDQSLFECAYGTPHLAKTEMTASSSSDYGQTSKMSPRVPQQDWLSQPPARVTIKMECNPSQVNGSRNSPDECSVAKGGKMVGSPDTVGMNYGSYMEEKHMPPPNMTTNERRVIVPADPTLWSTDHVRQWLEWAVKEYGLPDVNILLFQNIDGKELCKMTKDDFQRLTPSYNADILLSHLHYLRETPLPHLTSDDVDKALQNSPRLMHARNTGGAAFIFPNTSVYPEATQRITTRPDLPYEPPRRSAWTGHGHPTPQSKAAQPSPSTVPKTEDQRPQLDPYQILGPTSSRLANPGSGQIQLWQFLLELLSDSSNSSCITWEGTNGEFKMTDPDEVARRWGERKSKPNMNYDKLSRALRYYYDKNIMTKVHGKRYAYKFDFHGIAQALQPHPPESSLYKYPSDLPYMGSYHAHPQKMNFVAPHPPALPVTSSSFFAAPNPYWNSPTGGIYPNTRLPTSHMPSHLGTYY
# Outline: as §1
# [5] = target: ELF1 (Homo sapiens, UniProt P32519 1-619); conditions: protein: recombinant; tags: N-terminal GST; dsDNA, one strand shown
# Outline: as §1
# [6] = target: T5, EHF (Homo sapiens, UniProt Q9NZC4 1-300); conditions: protein: recombinant; tags: N-terminal GST; dsDNA, one strand shown
# T5 sequence: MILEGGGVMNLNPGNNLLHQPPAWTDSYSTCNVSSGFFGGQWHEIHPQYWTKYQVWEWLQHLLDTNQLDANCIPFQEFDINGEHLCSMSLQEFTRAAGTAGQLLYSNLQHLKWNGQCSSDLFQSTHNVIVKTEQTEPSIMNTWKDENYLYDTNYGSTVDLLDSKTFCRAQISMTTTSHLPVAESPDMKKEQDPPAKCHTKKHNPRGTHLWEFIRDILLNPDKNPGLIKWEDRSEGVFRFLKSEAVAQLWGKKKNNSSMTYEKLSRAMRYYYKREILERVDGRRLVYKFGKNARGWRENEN
# Outline: as §1
# [7] = target: SPI1 (Homo sapiens, UniProt P17947 1-270); conditions: protein: recombinant; tags: N-terminal GST; dsDNA, one strand shown
# Outline: as §1
# [8] = target: SPIB (Homo sapiens, UniProt Q01892 1-262); conditions: protein: recombinant; tags: N-terminal GST; dsDNA, one strand shown
# Outline: as §1
# [9] = target: T6, ELK3 (Homo sapiens, UniProt P41970 1-407); conditions: protein: recombinant; tags: N-terminal GST; dsDNA, one strand shown
# T6 sequence: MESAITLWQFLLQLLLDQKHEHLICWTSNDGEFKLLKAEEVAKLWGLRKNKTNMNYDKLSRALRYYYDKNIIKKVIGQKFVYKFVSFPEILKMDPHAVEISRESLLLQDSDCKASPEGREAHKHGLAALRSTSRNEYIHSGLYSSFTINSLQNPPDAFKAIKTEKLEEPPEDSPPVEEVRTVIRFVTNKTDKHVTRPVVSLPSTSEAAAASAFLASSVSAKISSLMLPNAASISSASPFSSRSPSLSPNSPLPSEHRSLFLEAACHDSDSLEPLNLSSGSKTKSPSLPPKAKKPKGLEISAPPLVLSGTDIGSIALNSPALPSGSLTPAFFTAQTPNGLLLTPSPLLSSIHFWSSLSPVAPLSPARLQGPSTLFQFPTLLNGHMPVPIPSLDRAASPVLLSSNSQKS
# Outline: as §1
# [10] = target: T7, FEV (Homo sapiens, UniProt Q99581 1-238); conditions: protein: recombinant; tags: N-terminal GST; dsDNA, one strand shown
# T7 sequence: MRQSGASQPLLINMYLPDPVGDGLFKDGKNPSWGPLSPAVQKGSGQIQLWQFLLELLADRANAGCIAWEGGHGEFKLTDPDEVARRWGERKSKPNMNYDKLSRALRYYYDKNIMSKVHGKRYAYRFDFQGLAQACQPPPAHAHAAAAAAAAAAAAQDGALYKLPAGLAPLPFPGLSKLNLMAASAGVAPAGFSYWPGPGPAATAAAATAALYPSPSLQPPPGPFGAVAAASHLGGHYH
# Outline: as §1
# [11] = target: ETV5 (Homo sapiens, UniProt P41161 1-510); conditions: protein: recombinant; tags: N-terminal GST; dsDNA, one strand shown
# Outline: as §1
# [12] = target: HSF1 (Homo sapiens, UniProt Q00613 1-529); conditions: protein: recombinant; tags: N-terminal GST; chain copies: 3; dsDNA, one strand shown
# Outline: as §1
# [13] = target: T8, SPIC (Homo sapiens, UniProt Q8N5J4 1-248); conditions: protein: recombinant; tags: N-terminal GST; dsDNA, one strand shown
# T8 sequence: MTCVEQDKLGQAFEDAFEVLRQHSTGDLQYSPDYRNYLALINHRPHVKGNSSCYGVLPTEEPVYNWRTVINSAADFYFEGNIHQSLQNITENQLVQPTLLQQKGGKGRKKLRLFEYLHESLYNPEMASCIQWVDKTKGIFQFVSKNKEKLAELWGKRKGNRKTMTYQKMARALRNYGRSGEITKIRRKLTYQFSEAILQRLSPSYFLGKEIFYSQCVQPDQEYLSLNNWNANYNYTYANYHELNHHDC
# Outline: as §1
# [14] = target: ELF4 (Homo sapiens, UniProt Q99607 1-663); conditions: protein: recombinant; tags: N-terminal GST; dsDNA, one strand shown
# Outline: as §1
# [15] = target: T9, ELK4 (Homo sapiens, UniProt P28324-2 1-405); conditions: protein: recombinant; tags: N-terminal GST; dsDNA, one strand shown
# T9 sequence: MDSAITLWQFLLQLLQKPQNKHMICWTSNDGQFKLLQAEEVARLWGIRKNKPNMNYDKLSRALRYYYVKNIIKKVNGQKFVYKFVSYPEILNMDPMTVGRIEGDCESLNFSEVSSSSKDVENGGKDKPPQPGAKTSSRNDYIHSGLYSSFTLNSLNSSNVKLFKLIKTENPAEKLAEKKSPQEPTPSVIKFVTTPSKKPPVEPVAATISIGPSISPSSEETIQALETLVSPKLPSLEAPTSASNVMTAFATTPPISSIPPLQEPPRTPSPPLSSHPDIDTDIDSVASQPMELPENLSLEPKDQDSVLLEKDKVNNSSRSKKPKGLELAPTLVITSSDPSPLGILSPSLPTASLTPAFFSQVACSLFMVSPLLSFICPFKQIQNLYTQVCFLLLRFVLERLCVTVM
# Outline: as §1
# [16] = target: T10, ETV2 (Homo sapiens, UniProt O00321 1-342); conditions: protein: recombinant; tags: N-terminal GST; dsDNA, one strand shown
# T10 sequence: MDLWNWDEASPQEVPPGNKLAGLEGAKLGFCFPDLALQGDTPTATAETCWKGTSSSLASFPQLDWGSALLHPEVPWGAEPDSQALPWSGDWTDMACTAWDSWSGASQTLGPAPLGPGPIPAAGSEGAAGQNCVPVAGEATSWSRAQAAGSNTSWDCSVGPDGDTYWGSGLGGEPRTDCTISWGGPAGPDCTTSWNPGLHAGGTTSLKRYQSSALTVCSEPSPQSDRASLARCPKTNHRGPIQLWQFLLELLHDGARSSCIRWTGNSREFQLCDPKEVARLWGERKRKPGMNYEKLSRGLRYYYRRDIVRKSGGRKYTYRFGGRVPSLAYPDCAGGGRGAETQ
# Outline: as §1
# [17] = target: T11, ELF3 (Homo sapiens, UniProt P78545 1-371); conditions: protein: recombinant; tags: N-terminal GST; dsDNA, one strand shown
# T11 sequence: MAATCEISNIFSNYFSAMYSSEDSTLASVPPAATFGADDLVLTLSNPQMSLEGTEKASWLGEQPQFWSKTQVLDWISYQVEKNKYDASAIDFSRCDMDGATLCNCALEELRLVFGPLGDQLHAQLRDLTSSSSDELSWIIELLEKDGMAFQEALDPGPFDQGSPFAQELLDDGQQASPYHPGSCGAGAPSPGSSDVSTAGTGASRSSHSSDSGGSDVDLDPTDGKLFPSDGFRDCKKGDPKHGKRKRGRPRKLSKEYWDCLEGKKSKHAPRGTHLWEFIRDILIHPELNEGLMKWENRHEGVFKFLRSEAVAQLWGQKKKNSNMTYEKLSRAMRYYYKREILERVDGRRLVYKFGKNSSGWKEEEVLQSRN
# Outline: as §1
# [18] = target: CRX (Homo sapiens, UniProt O43186 1-299); conditions: protein: recombinant; tags: N-terminal GST; dsDNA, one strand shown
# Outline: as §1
# [19] = target: ETV1 (Homo sapiens, UniProt P50549 1-477); conditions: protein: recombinant; tags: N-terminal GST; dsDNA, one strand shown
# Outline: as §1
# ETV5, sequence (P41161 whole entry): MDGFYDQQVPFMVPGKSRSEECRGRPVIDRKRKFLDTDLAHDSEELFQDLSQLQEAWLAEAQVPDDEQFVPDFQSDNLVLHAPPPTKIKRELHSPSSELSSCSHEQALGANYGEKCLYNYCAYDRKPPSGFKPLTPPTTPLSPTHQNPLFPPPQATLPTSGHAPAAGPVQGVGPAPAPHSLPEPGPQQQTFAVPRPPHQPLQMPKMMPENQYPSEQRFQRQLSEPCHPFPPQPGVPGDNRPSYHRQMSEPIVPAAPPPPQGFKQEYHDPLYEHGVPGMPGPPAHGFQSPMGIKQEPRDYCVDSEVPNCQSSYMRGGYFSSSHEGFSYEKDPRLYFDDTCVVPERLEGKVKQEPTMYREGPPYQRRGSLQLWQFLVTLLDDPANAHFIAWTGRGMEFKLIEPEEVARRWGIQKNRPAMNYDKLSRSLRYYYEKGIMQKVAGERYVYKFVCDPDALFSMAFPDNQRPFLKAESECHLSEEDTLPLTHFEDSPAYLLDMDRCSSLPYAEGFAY
# HSF1, sequence (Q00613 whole entry): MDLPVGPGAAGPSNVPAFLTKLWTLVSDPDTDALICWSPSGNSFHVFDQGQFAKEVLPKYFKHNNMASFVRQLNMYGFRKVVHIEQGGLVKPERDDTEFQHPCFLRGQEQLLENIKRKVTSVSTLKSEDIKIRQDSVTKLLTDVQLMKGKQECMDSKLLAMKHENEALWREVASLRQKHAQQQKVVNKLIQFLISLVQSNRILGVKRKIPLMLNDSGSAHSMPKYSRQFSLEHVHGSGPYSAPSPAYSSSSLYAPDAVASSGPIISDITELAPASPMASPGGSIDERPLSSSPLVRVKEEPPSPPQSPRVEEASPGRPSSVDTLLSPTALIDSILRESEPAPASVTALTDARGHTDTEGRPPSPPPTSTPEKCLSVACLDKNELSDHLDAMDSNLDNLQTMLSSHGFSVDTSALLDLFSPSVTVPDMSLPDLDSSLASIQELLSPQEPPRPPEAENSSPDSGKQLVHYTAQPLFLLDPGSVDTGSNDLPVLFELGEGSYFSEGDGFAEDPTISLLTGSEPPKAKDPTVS
# SPIB, sequence (Q01892 whole entry): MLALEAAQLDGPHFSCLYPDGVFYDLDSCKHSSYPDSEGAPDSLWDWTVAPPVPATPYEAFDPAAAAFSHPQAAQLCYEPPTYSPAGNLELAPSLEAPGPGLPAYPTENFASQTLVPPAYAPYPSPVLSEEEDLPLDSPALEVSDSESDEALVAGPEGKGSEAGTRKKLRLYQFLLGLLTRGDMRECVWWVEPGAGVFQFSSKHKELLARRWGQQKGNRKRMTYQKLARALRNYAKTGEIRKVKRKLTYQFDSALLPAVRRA
# CRX, sequence (O43186 whole entry): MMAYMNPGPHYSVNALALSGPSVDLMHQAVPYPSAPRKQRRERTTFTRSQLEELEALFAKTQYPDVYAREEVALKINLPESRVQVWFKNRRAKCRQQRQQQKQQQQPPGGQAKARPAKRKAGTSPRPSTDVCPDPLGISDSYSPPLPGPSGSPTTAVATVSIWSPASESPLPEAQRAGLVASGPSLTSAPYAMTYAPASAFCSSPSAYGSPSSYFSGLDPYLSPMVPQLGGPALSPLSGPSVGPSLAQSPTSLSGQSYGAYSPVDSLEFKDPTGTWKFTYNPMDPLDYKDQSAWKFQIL
# ELF1, sequence (P32519 whole entry): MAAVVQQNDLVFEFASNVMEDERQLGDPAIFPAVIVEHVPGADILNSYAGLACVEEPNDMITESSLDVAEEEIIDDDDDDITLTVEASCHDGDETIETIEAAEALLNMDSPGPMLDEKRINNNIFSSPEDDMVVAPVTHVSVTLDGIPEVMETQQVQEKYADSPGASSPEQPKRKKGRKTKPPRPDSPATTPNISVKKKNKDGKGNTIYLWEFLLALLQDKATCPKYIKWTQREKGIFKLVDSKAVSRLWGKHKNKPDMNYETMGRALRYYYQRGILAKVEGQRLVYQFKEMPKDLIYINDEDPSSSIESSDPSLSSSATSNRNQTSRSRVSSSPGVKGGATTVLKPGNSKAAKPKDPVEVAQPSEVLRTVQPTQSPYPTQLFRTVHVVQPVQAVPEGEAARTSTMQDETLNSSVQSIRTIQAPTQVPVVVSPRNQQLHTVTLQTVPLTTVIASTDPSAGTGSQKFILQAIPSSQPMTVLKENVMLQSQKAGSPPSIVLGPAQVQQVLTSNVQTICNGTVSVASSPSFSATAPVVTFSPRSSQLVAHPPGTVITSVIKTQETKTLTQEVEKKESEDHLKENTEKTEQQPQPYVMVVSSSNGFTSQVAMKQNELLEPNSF
# ETV1, sequence (P50549 whole entry): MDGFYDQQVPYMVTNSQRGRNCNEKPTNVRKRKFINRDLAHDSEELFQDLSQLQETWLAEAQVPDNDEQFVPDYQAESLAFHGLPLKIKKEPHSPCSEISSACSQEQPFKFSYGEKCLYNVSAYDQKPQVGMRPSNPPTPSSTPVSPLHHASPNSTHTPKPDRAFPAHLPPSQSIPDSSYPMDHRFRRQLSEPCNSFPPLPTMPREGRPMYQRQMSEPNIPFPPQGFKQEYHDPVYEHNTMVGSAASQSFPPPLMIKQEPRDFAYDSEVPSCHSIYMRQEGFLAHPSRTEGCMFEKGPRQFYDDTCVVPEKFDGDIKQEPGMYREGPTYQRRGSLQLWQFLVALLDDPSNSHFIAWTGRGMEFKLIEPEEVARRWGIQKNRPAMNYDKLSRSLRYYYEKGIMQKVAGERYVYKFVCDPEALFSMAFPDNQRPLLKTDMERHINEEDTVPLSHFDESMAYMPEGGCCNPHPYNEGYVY
# ELF4, sequence (Q99607 whole entry): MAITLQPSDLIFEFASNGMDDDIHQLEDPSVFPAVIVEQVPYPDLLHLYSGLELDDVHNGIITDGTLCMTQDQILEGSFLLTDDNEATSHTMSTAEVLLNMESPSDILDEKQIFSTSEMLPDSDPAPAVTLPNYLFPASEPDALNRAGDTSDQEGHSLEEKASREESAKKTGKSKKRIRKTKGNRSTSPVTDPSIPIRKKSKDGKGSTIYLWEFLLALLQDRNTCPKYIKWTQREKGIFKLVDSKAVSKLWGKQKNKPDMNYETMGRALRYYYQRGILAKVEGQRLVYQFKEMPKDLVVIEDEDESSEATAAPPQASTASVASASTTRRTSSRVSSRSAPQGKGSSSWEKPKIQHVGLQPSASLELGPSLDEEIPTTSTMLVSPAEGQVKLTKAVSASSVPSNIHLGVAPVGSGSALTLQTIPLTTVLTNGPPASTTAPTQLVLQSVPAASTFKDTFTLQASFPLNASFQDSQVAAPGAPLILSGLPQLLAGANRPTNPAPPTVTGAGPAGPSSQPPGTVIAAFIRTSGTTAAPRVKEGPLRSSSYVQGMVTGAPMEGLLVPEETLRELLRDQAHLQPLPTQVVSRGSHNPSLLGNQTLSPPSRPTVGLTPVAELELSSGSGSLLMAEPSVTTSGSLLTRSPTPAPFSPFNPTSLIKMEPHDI
sequence,measurement,setting,value
CATATT,binding signal,[1],"1.22 fold enrichment (6-mer frequency, TF over GST control)"
same,binding signal,[2],"1.17 fold enrichment (6-mer frequency, TF over GST control)"
same,binding signal,[3],"1.27 fold enrichment (6-mer frequency, TF over GST control)"
same,binding signal,[4],"1.26 fold enrichment (6-mer frequency, TF over GST control)"
same,binding signal,[5],"1.24 fold enrichment (6-mer frequency, TF over GST control)"
same,binding signal,[6],"1.17 fold enrichment (6-mer frequency, TF over GST control)"
same,binding signal,[7],"1.27 fold enrichment (6-mer frequency, TF over GST control)"
same,binding signal,[8],"1.28 fold enrichment (6-mer frequency, TF over GST control)"
same,binding signal,[9],"1.17 fold enrichment (6-mer frequency, TF over GST control)"
same,binding signal,[10],"1.22 fold enrichment (6-mer frequency, TF over GST control)"
same,binding signal,[11],"1.26 fold enrichment (6-mer frequency, TF over GST control)"
same,binding signal,[12],"1.31 fold enrichment (6-mer frequency, TF over GST control)"
same,binding signal,[13],"1.12 fold enrichment (6-mer frequency, TF over GST control)"
same,binding signal,[14],"1.32 fold enrichment (6-mer frequency, TF over GST control)"
same,binding signal,[15],"1.29 fold enrichment (6-mer frequency, TF over GST control)"
same,binding signal,[16],"1.43 fold enrichment (6-mer frequency, TF over GST control)"
same,binding signal,[17],"1.35 fold enrichment (6-mer frequency, TF over GST control)"
same,binding signal,[18],"1.33 fold enrichment (6-mer frequency, TF over GST control)"
same,binding signal,[19],"1.25 fold enrichment (6-mer frequency, TF over GST control)"
